# Assay results from ChEMBL document CHEMBL4513216, “Probing the Open Global Health Chemical Diversity Library for Multistage-Active Starting Points for Next-Generation Antimalarials” (ACS Infect Dis, 2020).
# The whole screen tested about 68,000 compounds, of which about 2,700 (4%) showed an effect of 50% or more. The entries come from a sample that favours strong results as a whole.
# System: Plasmodium berghei
# Experiment: Screen against P. berghei liver stage (PbLuc), transformed with Luciferase, at 2uM
# Assay type: functional, HepG2
# Settings: tested at 2 uM
row,Compound,INHIBITION [%]
1,Cc1oc(-c2ccsc2)nc1CN1CC[C@@H]2CCCC[C@H]2C1,54.49
2,CCCN1CCN(Cc2nccn2CC)C(C)C1 (configuration not stated),16.97
3,CSc1ccc(-c2nc(CN3CCC(NC(C)=O)CC3)c(C)o2)cc1,-11.37
4,CN1CCc2[nH]cnc2C12CCN(C(=O)c1noc3c1CCCC3)CC2,-15.03
5,Cc1cnn(C2CN(Cc3nc(-c4ccsc4)no3)C2)c1,56.02
6,O=C1CO[C@@H]2CNC[C@H]2N1CC1CC1,27.61
7,O=C1[C@@H]2CN(C3CCOCC3)C[C@H]2CCN1CC1CC1,27.65
8,Cc1ccccc1C1CCCN(C(=O)c2c[nH]c(=O)c(Cl)c2)C1 (configuration not stated),23.16
9,O=C(NCC(=O)N1CCCC(n2cncn2)C1)OCc1ccccc1 (configuration not stated),21.64
10,CCOc1cccc(CCNC(=O)Cc2ccn[nH]2)n1,14.82
11,COCC(=O)N1CCN(C(=O)C2CCCCC2)[C@@H](C(=O)OC)C1,72.68
12,O=C(c1ccc(O)nc1)N1CCN(C(=O)c2ccc(F)c(F)c2)CC1,-18.09
13,O=C(NC[C@]12COC[C@H]1CN(Cc1ccncc1)C2)c1ccco1,-5.65
14,CC(C)NC(=O)Cn1cc(OCc2ccc(F)cc2)c(=O)cc1CO,14.65
15,O=C(CC1CC1)N[C@@H]1CN(C(=O)c2cccs2)C[C@@H]2CCCO[C@@H]21,45.36
16,Cc1cc(CN2CCOC(CN(C)C)C2)no1 (configuration not stated),16.64
17,CC(=O)N[C@@H]1CN(C(=O)CC2CC2)C[C@H]1O,53.16
18,COc1cccc(CN(Cc2ccco2)Cc2[nH]cnc2C)c1,28.07
19,COCCNCc1cc2ccc(C)c(C)c2[nH]c1=O,-21.9
20,COc1ccccc1C(C)(C)NC(=O)c1ccc(F)c(NC(C)=O)c1,38.49
21,CC(C)c1cc(C(=O)N2CCC3(CCc4ccccc4C(=O)N3)C2)on1 (configuration not stated),9.9
22,CCc1n[nH]c(C(=O)NCCn2ccnc2C)c1C,57.34

row,Compound,INHIBITION [%]
1,CC(C)c1nnc(CN(C)C(c2ccccc2)c2ccc(F)cc2)o1 (configuration not stated),-7.07
2,CCCN(Cc1ccccc1O)S(=O)(=O)C(C)CC (configuration not stated),17.48
3,COCCn1ccc(NC(=O)Nc2ccccn2)n1,-48.53
4,CC(C)c1nnc(NC(=O)C2CSCN2C(=O)C2CCC2)s1 (configuration not stated),-52.32
5,CC(C)(C)OC(=O)NCCNC(=O)c1ccc2cc[nH]c2c1,13.72
6,CN(CCCNC(=O)c1ccc(C#N)cc1)CC(F)(F)F,26.11
7,Cc1cccc(C(=O)NC2CCN(c3cnn(C)c3)C2=O)n1 (configuration not stated),1.22
8,CN1CC2(CCN(S(=O)(=O)C3CC3)CC2)c2ccccc21,13.26
9,CCOc1ccccc1CC(=O)N1C[C@@H](C(=O)O)[C@H](c2ccncc2)C1,-36.68
10,CN(C(=O)CCc1ccncc1)C1CCCN(CCc2ccccc2)C1 (configuration not stated),42.17
11,CC(=O)N1CCC(CCNC(C)c2cc(C)cc(C)c2)CC1 (configuration not stated),8.03
12,COCCN1CCN(C(=O)C(c2cccc(F)c2)N(C)C)CC1 (configuration not stated),48.21
13,Cc1ncc(C(=O)NC2CCN(CCOc3ccc(Br)cc3)CC2)s1,60.13
14,CSCC(CCO)NC(=O)Nc1ccc(Br)cc1 (configuration not stated),-39.48
15,Cc1nn(C)c(C)c1C(C)NCc1ccsc1 (configuration not stated),38.83
16,O=C(CCc1n[nH]c2c1CCCC2)N1C[C@H]2CC[C@@H](C1)N(CC1CC1)C2,35.94
17,Cc1ccc(CN2CC[C@@H](NC(=O)c3cccnc3)[C@H](O)C2)s1,-38.78
18,CCC[C@@H]1CN(C(=O)Cc2sc(C)nc2C)C[C@H]1C(=O)O,53.55
19,CC(=O)N1CCN(c2nc3c(cnn3C(C)(C)C)c(=O)[nH]2)CC1,-12.08
20,CCc1ccc(CN(C)c2ccc(-c3nc(COC)no3)cn2)nc1,10.65
21,NC(=O)c1ccc(CN2CCCC(N3CCCCCC3)C2)cc1 (configuration not stated),9.8
22,N#Cc1ccccc1N1CCCN(C(=O)CCc2cccs2)CC1,16.08

row,Compound,INHIBITION [%]
1,CC(C)CN1C(=O)CO[C@@H]2CNC[C@H]21,70.31
2,CCN1CC(C(=O)NCc2noc(Cc3ccccc3)n2)CCC1=O (configuration not stated),-17.86
3,Cc1cnn(CC(C)NCc2ccc(OCc3cccnc3)cc2)c1 (configuration not stated),16.18
4,CC(C(=O)Nc1ccc(N2CCOCC2)nc1)n1cncn1 (configuration not stated),43.32
5,O=C1CC(NS(=O)(=O)c2ccc3ccccc3c2)CN1 (configuration not stated),2.11
6,CCN(CCO)C[C@@H]1CN(c2nc(C)cc(C)n2)C[C@@H]1CO,5.88
7,CN(CCCN1CCCC1)[C@@H]1c2ccccc2C2(CCNCC2)[C@H]1O,9.18
8,CCc1ccc(O)c(C(=O)N2CCN(CC(=O)N(CC)CC)CC2)c1,-19.78
9,c1cnc(-c2cnc(N3CCSCC3)nc2C2CC2)cn1,-109.23
10,c1ncc(-c2ccc(C3CNCCO3)nc2)cn1 (configuration not stated),27.3
11,O=C(CCC(F)(F)F)N1CCCC(c2ncc[nH]2)C1 (configuration not stated),-1.64
12,Cc1cccc(CN2CC[C@@H]3[C@@H]2CCN3Cc2cccs2)n1,-18.6
13,CNS(=O)(=O)c1cccc(C(C)NCc2ccccc2)c1 (configuration not stated),12.75
14,Cc1ccc(C(=O)N2CC3(CCCCC3)c3cc(C(=O)O)ccc32)cn1,-46.89
15,O=C(c1cc(C2CC2)on1)N1CCC(Oc2ncccc2Cl)CC1,-22.8
16,Cc1nc(CN(C)C2CCN(Cc3nc4ccccc4n3C)C2)no1 (configuration not stated),-2.87
17,CCc1nnc2n1CCN(Cc1csc(NC(C)=O)n1)C2,-5.09
18,Cc1ccsc1CNC(=O)CC1CN(C(=O)OC(C)(C)C)C1,55.36
19,COCCOc1ncccc1C(=O)Nc1ccc(-n2cncn2)c(F)c1,69.41
20,CN(CC(C)(CO)CO)C(=O)Nc1cc(F)cc(Cl)c1,-4.57
21,O=C(O)[C@@H]1CN(Cc2c[nH]c(CC3CCCC3)n2)C[C@H]1c1ccncc1,25.35
22,Cc1nnsc1C(=O)NCc1nn(C)c2c1COCC2,-1.74

row,Compound,INHIBITION [%]
1,CC(=O)NC(Cc1c[nH]c2cc(F)ccc12)C(=O)Nc1nonc1C (configuration not stated),46.43
2,CCC(C)NC(=O)CS(=O)(=O)Cc1cc(C)ccc1C (configuration not stated),-10.29
3,CC(C)Cc1cc(NC(=O)c2ccccc2F)n(C)n1,-68.24
4,c1ccc(OC2COC3(CCN(CC4CC4)CC3)C2)nc1 (configuration not stated),-17.63
5,CN(C)c1ccc(CNC(=O)NCCc2cccs2)cn1,9.17
6,O=C(CN1C[C@@H]2CC[C@H]1CN(Cc1ccccn1)C2)NCc1cccs1,52.98
7,O=C(CCCc1nc(C2CC2)no1)N1CCCC(c2ccn[nH]2)C1 (configuration not stated),41.84
8,CS(=O)(=O)c1ccc(C(=O)N2CCCC(n3cncn3)C2)o1 (configuration not stated),-15.41
9,Cc1cccc(C2(CNC(C)c3nnc(C)o3)CCCC2)c1 (configuration not stated),38.96
10,Cc1nc(CN2C[C@@H](CN3CCOCC3)[C@@H](CO)C2)c2ccccn12,25.81
11,CCN1CCN(C(=O)CCc2c(C)noc2Cl)CC1,-61.5
12,Cc1noc2ncc(C(=O)N3CCCC3c3cnn(C)c3)cc12 (configuration not stated),26.71
13,COc1cc(NCCNC(=O)c2cc[nH]c2C)cc(OC)c1,12.43
14,COC[C@@H]1CCC[C@@]12CN(Cc1ccco1)CCO2,18.4
15,CN1CCCC(CCC(=O)NCCCn2ncc3ccccc32)C1 (configuration not stated),46.95
16,CCC(O)CNc1nccc(-c2ccc(C)nc2C)n1 (configuration not stated),-23.27
17,Cc1nc(COc2ccc(N(C)S(C)(=O)=O)cc2)sc1C,-26.08
18,Cc1ccc(S(=O)(=O)NC(=O)C2(c3ccccc3)CCC2)c(C)c1,53.81
19,CN(CCc1ccccn1)CCc1nccs1,15.84
20,COc1cc(OCC(=O)NCCc2ccccc2)cc(OC)c1OC,28.85
21,O=C(Nc1cccc(CNCc2cccs2)c1)C1CC1,62.82
22,CCN(CCn1cccn1)Cc1nc(-c2cccs2)oc1C,-9.1

row,Compound,INHIBITION [%]
1,CC(C)(C)NS(=O)(=O)c1ccc(NC(=O)C2CC2)cc1,17.2
2,Cc1ccccc1CS(=O)(=O)CC(=O)N(C)Cc1ccccc1F,-38.35
3,O=C(Cc1ccc(F)cc1)N1CCn2cc(Cn3cncn3)nc2C1,37.2
4,C[C@H](c1ccc(F)cc1)n1c(C2CCC2)n[nH]c1=O,38.67
5,Cc1cccc(CN2C[C@@H]3COC[C@]3(CNC(=O)C3CCC3)C2)c1,55.92
6,C[S+]([O-])c1nncn1CC(=O)c1ccc(Br)cc1 (configuration not stated),-59.71
7,CC(=O)N1CCc2[nH]cnc2C12CCN(C(=O)Cc1ccccn1)CC2,39.58
8,O=C(C1CN(c2ncc(F)cn2)CC12CCOCC2)N1CCOCC1 (configuration not stated),-45.73
9,Cc1csc(CNc2cnn(CC(C)C)c2)n1,3.58
10,CN1CCN(C[C@@H]2CN(C(=O)NCC3CCCCC3)C[C@@H]2CO)CC1,-26.04
11,CN(CCO)CC1COCCN1C(=O)CCC1CCCC1 (configuration not stated),69.06
12,COCC1CN(CC2CC2)Cc2nn(CC3CC3)cc21 (configuration not stated),11.34
13,COC(=O)c1ccc(C(=O)NS(=O)(=O)c2cncc(Br)c2)cc1,-8.83
14,Cc1nn(C)c(Cl)c1C1CCCN1Cc1nc(C2CC2)no1 (configuration not stated),51.94
15,Cn1ncc2c1CCCC2NCc1ccc(Br)s1 (configuration not stated),54.86
16,O=C1CN(C(=O)c2cccc(OCc3cscn3)c2)CCN1,-7.02
17,Cc1nc(C)n(CC2CCCN(c3ccc(C#N)cn3)C2)n1 (configuration not stated),13.24
18,CCc1nnc2n1CCN(Cc1nc(-c3ccoc3)no1)C2,73.05
19,Cc1cnc(C)c(N2CCN(CC3CCCO3)CC2)n1 (configuration not stated),-18.84
